Measured values reported in PubChem BioAssay (NCATS).
Records with an inconclusive call do not appear. Activity calls are given as the source filed them. The call rests on the fitted dose curve; in most records, active means well fitted cell-killing curve with a large enough effect; inconclusive means small, poorly fitted or top-dose-only effect, or effect the other way; inactive means flat fitted curve, though single readings scatter.

Experiments:
Test in all cases: Primary qHTS to identify gynecologic anti-cancer compounds using libraries of approved drugs and bioactive compounds (AID 1345084); further: nearly all actives have a fitted effect of over 55% in size
Conditions in all cases: Gynecologic cancer cell panel viability, ATPlite luminescence, 48 h; series mostly up to 57.5 µM
OV90 = test system: OV90
Method in brief: (§1)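 Measured: luminescence after ATPlite addition (15 min, RT). Exposure: 48 h, 37 C, 5% CO2.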

PA-1 = test system: PA-1
Method in brief: as §1

SKOV3 = test system: SKOV3
Method in brief: as §1

Tov-21-G = test system: Tov-21-G
Method in brief: as §1

Tov112D = test system: Tov112D
Method in brief: as §1
On the % scale 0 is the no-effect control and ±100 the full control effect.

COC(=O)C1=COC(O[C@@H]2O[C@H](CO)[C@@H](O)[C@H](O)[C@H]2O)C2C(C)C(=O)CC12 (stereo not given in full)
inactive: Potency (OV90) | Potency (PA-1) | Potency (SKOV3) | Potency (Tov-21-G) | Potency (Tov112D)

CC(=O)OC1C(C)C2C(OC3OC(CO)C(O)C(O)C3O)OC=C(C(=O)O)C2C1OC(=O)c1ccccc1 (stereo not given)
inactive: Potency (OV90) | Potency (PA-1) | Potency (SKOV3) | Potency (Tov-21-G) | Potency (Tov112D)

C=C1CCC2C(C)(C(=O)OC)CCCC2(C)C1CCC1=CCOC1=O (stereo not given)
inactive: Potency (OV90) | Potency (PA-1) | Potency (SKOV3) | Potency (Tov-21-G) | Potency (Tov112D)

COC(=O)C1=CO[C@@H](O[C@@H]2O[C@H](CO)[C@@H](O)[C@H](O)[C@H]2O)[C@@H]2[C@@H](C(=O)O)CC[C@H]12
inactive: Potency (OV90) | Potency (PA-1) | Potency (SKOV3) | Potency (Tov-21-G) | Potency (Tov112D)

COC(=O)C[C@@H]1C(C(=O)O)=CO[C@@H](O[C@@H]2O[C@H](CO)[C@@H](O)[C@H](O)[C@H]2O)/C1=C\COC(=O)/C=C/c1ccc(O)c(OC)c1
inactive: Potency (OV90) | Potency (PA-1) | Potency (SKOV3) | Potency (Tov-21-G) | Potency (Tov112D)

COC(=O)C1C(O)CCC2CN3CCc4c([nH]c5ccccc45)C3CC21 (stereo not given)
inactive: Potency (OV90) | Potency (PA-1) | Potency (SKOV3) | Potency (Tov-21-G) | Potency (Tov112D)

COc1cc(CO)ccc1O[C@@H]1O[C@H](CO)[C@@H](O)[C@H](O)[C@H]1O
inactive: Potency (OV90) | Potency (PA-1) | Potency (SKOV3) | Potency (Tov-21-G) | Potency (Tov112D)

CC(C)=CCc1cc(O[C@@H]2O[C@H](CO[C@@H]3OC[C@](O)(CO)[C@H]3O)[C@@H](O)[C@H](O)[C@H]2O)ccc1O
inactive: Potency (OV90) | Potency (PA-1) | Potency (SKOV3) | Potency (Tov-21-G) | Potency (Tov112D)

Fc1cccc(CN(C2=NCCN2)c2c(Cl)cccc2Cl)c1
inactive: Potency (OV90) | Potency (PA-1) | Potency (SKOV3) | Potency (Tov-21-G) | Potency (Tov112D)

C=C1C(O)CC2C(C(=O)O)=COC(OC3OC(CO)C(O)C(O)C3OC(=O)/C=C\c3ccc(O)cc3)C12 (stereo not given)
inactive: Potency (OV90) | Potency (PA-1) | Potency (SKOV3) | Potency (Tov-21-G) | Potency (Tov112D)

CCC/C=C1\OC(=O)C2=C1CCC(O)C2O (stereo not given)
inactive: Potency (OV90) | Potency (PA-1) | Potency (SKOV3) | Potency (Tov-21-G) | Potency (Tov112D)

C/C=C/C=C/C(=O)OC1CC/C=C/C(O)C(O)C(CCC)OC1=O (stereo not given)
inactive: Potency (OV90) | Potency (PA-1) | Potency (SKOV3) | Potency (Tov-21-G) | Potency (Tov112D)

N#CC1C(=O)N=C(c2cc(Cl)ccc2O)C=C1c1cc(OCc2ccccc2)cc(OCc2ccccc2)c1 (stereo not given)
inactive: Potency (OV90) | Potency (PA-1) | Potency (SKOV3) | Potency (Tov-21-G) | Potency (Tov112D)

C=C(C)C1CCC2(C(=O)OC3OC(COC4OC(CO)C(O)C(O)C4O)C(OC4OC(C)C(O)C(O)C4O)C(O)C3O)CCC3(C(=O)O)C(CCC4C5(C)CCC(=O)C(C)(C)C5CCC43C)C12 (stereo not given)
inactive: activity change, negative = cytotoxicity (OV90) -0.071% [at 11.6 µM] | activity change, negative = cytotoxicity (PA-1) 8.9% [at 11.6 µM] | activity change, negative = cytotoxicity (SKOV3) -6.38% [at 11.6 µM] | activity change, negative = cytotoxicity (Tov-21-G) 0.715% [at 11.6 µM] | activity change, negative = cytotoxicity (Tov112D) -0.367% [at 11.6 µM]
